Experimental data taken from PubChem BioAssay (EPA / NIEHS).
Values joined by “and” are separate entries in the source; they are usually repeats but may differ in a detail not shown here. Equal entries are not always repeated. Inconclusive results are not listed. Where a structure was tested more than once in an assay, its records may differ in their call. Active and inactive are the calls of the source. Rule for the calls, unless noted: active = hit-call score of the fitted dose curve at least 0.9, where 1 is the maximum; inactive = score below 0.9.

Experiments:
[1] = BSK_BT_PBMCCytotoxicity: PBMC Cytotoxicity Assessment in the BioMAP Diversity Plus: BT Assay (AID 2284225); settings: primary human B cells with PBMC;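 note: PBMC viability measured by Alamar Blue dye reduction fluorescence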
Summary of the method: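 Viability by Alamar Blue reduction (6 h, ex/em 546/580 nm) after 90 h culture of SEB/TSST-1-activated PBMC (20 ng/mL each) given compound 1 h before activation. DMSO served as baseline for curve fitting.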

[2] = read-out: Secreted IgG (sIgG), gene 3500; experiment: BSK_BT_sIgG: BioMAP Diversity Plus: BT Assay for Secreted IgG (sIgG) Biomarker Activity (AID 2284226); settings: primary human B cells with PBMC
Summary of the method: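 ELISA quantitation of secreted IgG from human B cells co-cultured with PBMC, sampled 24 h post-dosing. Values fitted relative to DMSO vehicle as baseline, positive fitting direction.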

[3] = BSK_BT_Bcell_Proliferation: Viability Assessment in the BioMAP Diversity Plus: BT Assay for B cell Proliferation (AID 2284227); settings: primary human B cells with PBMC
Summary of the method: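 Human B cell/PBMC co-culture; test chemical added; 72 h; TCA fix (10%), 0.1% SRB stain, A560 for total protein as a proliferation read-out; positive-direction fit vs DMSO baseline.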

[4] = read-out: Interleukin 6 (IL6), IL6 (gene 3569); experiment: BSK_BT_xIL6: BioMAP Diversity Plus: BT Assay for Interleukin 6 (IL6) Biomarker Activity (AID 2284228); settings: primary human B cells with PBMC
Summary of the method: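 Secreted IL-6 in the primary human B cell plus PBMC system, measured by Luminex at 24 h post-chemical, DMSO as baseline. Alamar Blue viability: 75,000 cells/well, chemical 1 h before SEB/TSST-1 (20 ng/mL each), 90 h, then 6 h dye.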

[5] = read-out: Interleukin 17A (IL17A), IL17A (gene 3605); experiment: BSK_BT_xIL17A: BioMAP Diversity Plus: BT Assay for Interleukin 17A (IL17A) Biomarker Activity (AID 2284229); settings: primary human B cells with PBMC
Summary of the method: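 Luminex xMAP quantification of secreted IL-17A after 24 h chemical exposure of a primary human B cell/PBMC co-culture. Signal increases fitted relative to DMSO negative control.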

[6] = read-out: Tumor necrosis factor (Homo sapiens) (UniProt P01375); experiment: BSK_BT_xTNFa: BioMAP Diversity Plus: BT Assay for Tumor necrosis factor alpha (TNF-alpha) Biomarker Activity (AID 2284230); settings: primary human B cells with PBMC
Summary of the method: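 Read-out: Luminex xMAP quantitation of secreted TNF-alpha from a B cell/PBMC co-culture 24 h after compound addition. Signal analysed relative to DMSO vehicle, positive fitting direction.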

[7] = read-out: Vascular cell adhesion molecule 1 (VCAM1), VCAM1 (gene 7412); experiment: BSK_MyoF_VCAM1: BioMAP Diversity Plus: MyoF Assay for Vascular cell adhesion molecule 1 (VCAM1) Biomarker Activity (AID 2284231); settings: primary human lung fibroblasts
Summary of the method: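 ELISA readout of VCAM-1 on human lung fibroblast cultures 24 hours after dosing, analyzed for signal gain relative to DMSO. Overt cytotoxicity was checked by sulforhodamine B total-protein staining in parallel cultures.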

[8] = CCTE_Mundy_HCI_Cortical_Synap_Neur_Matur_CellBodySpotCount: CCTE's Synaptogenesis and Neurite Maturation Assay in rat cortical cells for Cell Body Spot Count, Mundy Lab (AID 2284223)
Summary of the method: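 High-content imaging counts synaptophysin puncta on neuronal cell bodies per neuron after MAP2/synaptophysin immunostaining. Rat primary cortical cells, glia arrested with AraC at DIV 5, were exposed DIV 7–12; signal decrease measured against DMSO.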

[9] = CCTE_Mundy_HCI_hNP1_Pro_ResponderAvgInten: CCTE's Proliferation Assay in human neuroprogenitor cells, Mundy Lab (AID 2284224; active = hit-call score of the fitted dose curve at least 0.9, where 1 is the maximum;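 note: human neural progenitor cells hNP1 derived from WA09 embryonic stem cells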)
Summary of the method: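 Proliferation read as average intensity of BrdU-positive cells, imaged at 26.25 h post-dosing: chemical exposure started after 40–44 h culture, BrdU during final 4 h, paraformaldehyde fixation. Positive-direction fit relative to DMSO.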

[10] = UKN4_HCS_LUHMES_cell_viability: Viability Assessment in the University of Konstanz (UKN) Leist Lab Neurite Outgrowth Assay in human LUHMES cells (UKN4) (AID 2284232)
Summary of the method: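 Viability was read by high-content imaging of calcein-AM/H-33342-stained cells after 24 h toxicant exposure, staining included. Cells: human LUHMES on day 2 of dopaminergic differentiation, dosed shortly after attachment; DMSO baseline, bidirectional curve fitting.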

Tumor necrosis factor (Homo sapiens), sequence (P01375 whole entry, looked up): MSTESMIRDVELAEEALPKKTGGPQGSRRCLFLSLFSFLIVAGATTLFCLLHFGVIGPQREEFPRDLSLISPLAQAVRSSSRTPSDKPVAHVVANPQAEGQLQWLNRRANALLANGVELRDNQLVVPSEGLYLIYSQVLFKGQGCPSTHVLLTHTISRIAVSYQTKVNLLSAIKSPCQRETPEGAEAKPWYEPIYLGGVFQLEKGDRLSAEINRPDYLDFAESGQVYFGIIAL

SMILES: OCC(F)(OC(F)(F)C(F)(OC(F)(F)C(F)(F)C(F)(F)F)C(F)(F)F)C(F)(F)F (configuration not stated)
- AC50 [1]: 2.62 µM (active) and 5.68 µM (active)
- AC50 [2]: 5.29 µM (active)
- outcome [2]: inactive
- AC50 [3]: 3.33 µM (active)
- outcome [3]: inactive
- outcome [4]: inactive
- outcome [5]: inactive
- AC50 [6]: 4.92 µM (active)
- outcome [6]: inactive
- AC50 [7]: 6.21 µM (active)
- outcome [7]: inactive

SMILES: c1ccc(Sc2ccccc2)cc1
- outcome [1]: inactive
- outcome [2]: inactive
- outcome [3]: inactive
- outcome [4]: inactive
- outcome [5]: inactive
- outcome [6]: inactive
- AC50 [7]: 34.1 µM (active)

SMILES: O=S1(=O)CC(Cl)(Cl)C(Cl)(Cl)C1
- AC50 [1]: 0.874 µM (active)
- AC50 [2]: 0.329 µM (active)
- AC50 [3]: 0.537 µM (active)
- AC50 [4]: 0.416 µM (active)
- AC50 [5]: 0.346 µM (active)
- AC50 [6]: 0.749 µM (active)
- AC50 [7]: 1.42 µM (active)

SMILES: CC(C)Cc1ccc(C(C)C(=O)O)cc1 (configuration not stated)
- outcome [8]: inactive
- outcome [9]: inactive
- outcome [1]: inactive
- outcome [2]: inactive
- outcome [3]: inactive
- outcome [4]: inactive
- outcome [5]: inactive
- outcome [6]: inactive
- outcome [7]: inactive
- outcome [10]: inactive

SMILES: CCOC(=O)CCCCCCCCC(=O)OCC
- outcome [1]: inactive
- outcome [2]: inactive
- outcome [3]: inactive
- outcome [4]: inactive
- outcome [5]: inactive
- outcome [6]: inactive
- outcome [7]: inactive

SMILES: N#CCCNCCC#N
- outcome [8]: inactive

SMILES: C=C(C)C(=O)OCCC(F)(F)C(F)(F)C(F)(F)C(F)(F)C(F)(F)C(F)(F)C(F)(F)C(F)(F)F
- outcome [1]: inactive
- outcome [2]: inactive
- outcome [3]: inactive
- outcome [4]: inactive
- outcome [5]: inactive
- outcome [6]: inactive
- outcome [7]: inactive

SMILES: N[C@@H](CCC(=O)O)C(=O)O
- outcome [8]: inactive

SMILES: OCCN1CCOCC1
- outcome [1]: inactive
- outcome [2]: inactive
- outcome [3]: inactive
- outcome [4]: inactive
- outcome [5]: inactive
- outcome [6]: inactive
- outcome [7]: inactive

SMILES: CCCCC(CC)COC(=O)COc1ccc(Cl)cc1C (configuration not stated)
- AC50 [8]: 25 µM (active)

SMILES: CC1(C)[C@H](C=C(Cl)Cl)[C@H]1C(=O)OCc1cccc(Oc2ccccc2)c1
- outcome [1]: inactive
- outcome [2]: inactive
- outcome [3]: inactive
- outcome [4]: inactive
- outcome [5]: inactive
- outcome [6]: inactive
- outcome [7]: inactive

SMILES: CC(=O)CCC=C(C)CCC=C(C)C
- outcome [1]: inactive
- AC50 [2]: 20 µM (active)
- AC50 [3]: 31.7 µM (active)
- outcome [4]: inactive
- outcome [5]: inactive
- outcome [6]: inactive
- outcome [7]: inactive

SMILES: NC(=O)c1c(Cl)cccc1Cl
- outcome [1]: inactive
- outcome [2]: inactive
- outcome [3]: inactive
- outcome [4]: inactive
- outcome [5]: inactive
- outcome [6]: inactive
- outcome [7]: inactive

SMILES: C=C(F)C(=O)OC(C(F)(F)F)C(F)(F)F
- outcome [1]: inactive
- outcome [2]: inactive
- outcome [3]: inactive
- outcome [4]: inactive
- outcome [5]: inactive
- outcome [6]: inactive
- outcome [7]: inactive

SMILES: CCCCCCCCCCCCS
- outcome [1]: inactive
- outcome [2]: inactive
- outcome [3]: inactive
- outcome [4]: inactive
- outcome [5]: inactive
- outcome [6]: inactive
- AC50 [7]: 23.1 µM (active)

SMILES: CC1=CC(C)C(C=O)C(C)C1 (configuration not stated) (tested in a mixture with another compound)
- outcome [1]: inactive
- outcome [2]: inactive
- outcome [3]: inactive
- outcome [4]: inactive
- outcome [5]: inactive
- outcome [6]: inactive
- outcome [7]: inactive

SMILES: C=CC(=O)OCC(CO)(COC(=O)C=C)COC(=O)C=C
- AC50 [1]: 1.7 µM (active)
- AC50 [2]: 0.709 µM (active)
- AC50 [3]: 1.19 µM (active)
- AC50 [4]: 0.994 µM (active)
- AC50 [5]: 1.09 µM (active)
- AC50 [6]: 1.88 µM (active)
- AC50 [7]: 0.964 µM (active)

SMILES: CCCCCCCCCC(=O)OCC
- outcome [1]: inactive
- outcome [2]: inactive
- outcome [3]: inactive
- outcome [4]: inactive
- outcome [5]: inactive
- outcome [6]: inactive
- outcome [7]: inactive

SMILES: CC(C)(C)c1cccc(O)c1
- outcome [1]: inactive
- outcome [2]: inactive
- outcome [3]: inactive
- outcome [4]: inactive
- outcome [5]: inactive
- outcome [6]: inactive
- outcome [7]: inactive

SMILES: CCOC(=O)C=Cc1ccccc1
- outcome [1]: inactive
- outcome [2]: inactive
- outcome [3]: inactive
- outcome [4]: inactive
- outcome [5]: inactive
- outcome [6]: inactive
- outcome [7]: inactive

SMILES: CC=CC(=O)C1=C(C)C=CCC1(C)C
- outcome [1]: inactive
- outcome [2]: inactive
- outcome [3]: inactive
- outcome [4]: inactive
- outcome [5]: inactive
- outcome [6]: inactive
- outcome [7]: inactive

SMILES: C=C1CC/C=C(\C)CC[C@@H]2[C@@H]1CC2(C)C
- outcome [1]: inactive
- outcome [2]: inactive
- outcome [3]: inactive
- outcome [4]: inactive
- outcome [5]: inactive
- outcome [6]: inactive
- AC50 [7]: 23.9 µM (active)

SMILES: CC(=O)OC(C)(C)C1CC=C(C)CC1 (configuration not stated)
- outcome [1]: inactive
- outcome [2]: inactive
- outcome [3]: inactive
- outcome [4]: inactive
- outcome [5]: inactive
- outcome [6]: inactive
- outcome [7]: inactive

SMILES: CCC(=O)OCC=Cc1ccccc1
- outcome [1]: inactive
- outcome [2]: inactive
- outcome [3]: inactive
- outcome [4]: inactive
- outcome [5]: inactive
- outcome [6]: inactive
- outcome [7]: inactive

SMILES: CCCCCCCC1CCCC1=O (configuration not stated)
- outcome [1]: inactive
- AC50 [2]: 2.5 µM (active)
- outcome [3]: inactive
- outcome [4]: inactive
- outcome [5]: inactive
- outcome [6]: inactive
- outcome [7]: inactive

SMILES: O=C(O)C(F)(F)C(F)(F)C(F)(F)C(F)(F)C(F)(F)C(F)(F)C(F)(F)C(F)F
- AC50 [1]: 19.8 µM (active)
- outcome [1]: inactive
- outcome [2]: inactive
- AC50 [3]: 21 µM (active) and 22.2 µM (active)
- outcome [4]: inactive
- outcome [5]: inactive
- outcome [6]: inactive
- outcome [7]: inactive

SMILES: O=C(O)C(F)(F)OC(F)(F)C(F)(F)OC(F)(F)C(F)(F)C(F)(F)C(F)(F)F
- AC50 [1]: 22.1 µM (active)
- outcome [1]: inactive
- outcome [2]: inactive
- outcome [3]: inactive
- outcome [4]: inactive
- outcome [5]: inactive
- outcome [6]: inactive
- outcome [7]: inactive

SMILES: COc1ccccc1NC(=O)CC(C)=O
- outcome [1]: inactive
- outcome [2]: inactive
- outcome [3]: inactive
- outcome [4]: inactive
- outcome [5]: inactive
- outcome [6]: inactive
- outcome [7]: inactive

SMILES: c1ccc2c(c1)-c1ccc3ccc4cccc5cc-2c1c3c45
- outcome [1]: inactive
- outcome [2]: inactive
- AC50 [3]: 1.98 µM (active)
- AC50 [4]: 0.0398 µM (active)
- outcome [5]: inactive
- outcome [6]: inactive
- AC50 [7]: 2.78 µM (active)

SMILES: Nc1ccc(N)c([N+](=O)[O-])c1
- outcome [2]: inactive
- outcome [3]: inactive
- outcome [4]: inactive
- outcome [5]: inactive
- outcome [6]: inactive
- outcome [7]: inactive

SMILES: CC(=O)OCC=C(C)CCC=C(C)CCC=C(C)C
- AC50 [1]: 33.2 µM (active)
- AC50 [2]: 20 µM (active)
- AC50 [3]: 37.9 µM (active)
- AC50 [4]: 30.7 µM (active)
- AC50 [5]: 20 µM (active)
- AC50 [6]: 36.5 µM (active)
- outcome [7]: inactive

SMILES: O=C1OC2(c3ccc(O)cc3Oc3cc(O)ccc32)c2ccccc21
- outcome [1]: inactive
- AC50 [2]: 35.5 µM (active)
- outcome [3]: inactive
- outcome [4]: inactive
- outcome [5]: inactive
- outcome [6]: inactive
- outcome [7]: inactive

SMILES: O=S(=O)(O)C(F)(F)C(F)(F)OC(F)(F)C(F)(F)F
- outcome [1]: inactive
- outcome [2]: inactive
- outcome [3]: inactive
- outcome [4]: inactive
- outcome [5]: inactive
- outcome [6]: inactive
- outcome [7]: inactive

SMILES: c1ccc2scnc2c1
- outcome [8]: inactive
